In PubChem BioAssay (NCATS) one finds Potency, activity change, negative = inhibition and outcome data, which are given here for 30 molecules.

The test system of assay [1] is Zika virus NS2B-NS3 protease (unlinked complex). Description: Primary screen GU Rhodamine qHTS for Zika virus inhibitors: Unlinked NS2B-NS3 protease assay (AID 1347159). Further: nearly all actives have a fitted effect of over 60% in size. In a few lines:
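Percent inhibition derives from the 15-min fluorescence change (ex 480, em 540 nm), normalized to no-enzyme and no-inhibitor wells. Reactions contained 25 nM NS2B-NS3 complex and 1.5 microM substrate in 10 mM Tris-HCl pH 8.0.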
(In general: In qHTS, concentration-response curves come from the screen itself.)

The test system of assay [2] is Zika virus NS2B-NS3 protease (linked construct). Kind of assay: Primary screen NINDS Rhodamine qHTS for Zika virus inhibitors (AID 1347160). Further: nearly all actives have a fitted effect of over 55% in size. Summed up: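 In 10 mM Tris-HCl pH 8.0 containing 0.01% Tween 20, linked NS2B-NS3 protease (25 nM final) is exposed to test compounds for 15 min. Cleavage of 1.5 microM Rhodamine110 substrate is tracked by fluorescence over 15 min.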

Inconclusive results are not listed. A number with no mark means an inactive call. Calls of active or inactive are those of the source. The call rests on the fitted dose curve; in most records, active means well fitted inhibition curve with a large enough effect; inconclusive means small, poorly fitted or top-dose-only effect; inactive means no such curve, though single readings can be large or run the other way.
On the % scale 0 is the no-effect control and ±100 the full control effect.

On to `C#CC(=O)N(c1ccc(OC)cc1OC)C(C(=O)NCC(=O)OCC)c1cccs1` (stereo not given), for which the Potency result in assay [1] and in assay [2] was “inactive” throughout.

For the molecule `COc1ccccc1OCCNCC(O)CCOc1cccc2[nH]c3ccccc3c12` (stereo not given), the Potency result in assay [1] and in assay [2] was “inactive” throughout.

As to `C=C1C(=O)O[C@@H]2[C@H]1CC[C@H](C)[C@]1(CCC(=O)O1)C2(C)O` (stereo not given in full), the Potency entry in assay [1] and in assay [2] was “inactive” each time.

With `CC12CCC(OC3OC(CO)C(O)C(O)C3OC3OC(CO)C(O)C(O)C3O)CC1CCC1C2CCC2(C)/C(=C3/COC(=O)C3)CCC12O` (stereo not given), the Potency result in assay [1] and in assay [2] was “inactive” in each case.

For `CC1(C)CC[C@]23CO[C@@]4(CCC5[C@@]6(C)CC[C@H](O[C@@H]7OC[C@H](O[C@@H]8O[C@H](CO)[C@@H](O)[C@H](O)[C@H]8O[C@@H]8OC[C@@H](O)[C@H](O)[C@H]8O)[C@H](O)[C@H]7O[C@@H]7O[C@H](CO)[C@@H](O)[C@H](O)[C@H]7O)[C@@](C)(CO)C6CC[C@@]5(C)[C@]4(C)C[C@H]2O)[C@@H]3C1` (stereo not given in full), the Potency result in assay [1] and in assay [2] was “inactive” throughout.

Turning to `CC(=O)O[C@@H]1[C@H](O[C@@H]2O[C@@H](CO)[C@H](O)[C@H]2O)[C@@H](O[C@@H]2O[C@@H](C)[C@H](O[C@@H]3OC[C@@H](O)[C@H](O)[C@H]3O)[C@@H](O)[C@H]2O)[C@H](OC(=O)[C@]23CCC(C)(C)C[C@H]2C2=CCC4[C@@]5(C)CC[C@H](O[C@@H]6O[C@H](C(=O)O)[C@@H](O)[C@H](O)[C@H]6O[C@@H]6O[C@H](CO)[C@H](O)[C@H](O)[C@H]6O)[C@@](C)(C=O)C5CC[C@@]4(C)[C@]2(C)C[C@H]3O)O[C@@H]1C` (stereo not given in full), the activity change, negative = inhibition in assay [1] was 1.92% [at 19.1 µM]; in assay [2], 10.8% [at 10.7 µM].

As for `CCOc1cccc(NC(=O)c2ccc(N3CCCC3)c(C(F)(F)F)c2)c1`, the Potency entry in assay [1] and in assay [2] was “inactive” in each case.

`CC(=O)CC(=O)Nc1ccc(Cl)c(C(F)(F)F)c1`: the Potency result in assay [1] and in assay [2] was “inactive” throughout.

As for `Cc1cc(C)nc(SCC(=O)Nc2ncc(Cc3cccc4ccccc34)s2)n1`, the Potency result in assay [1] and in assay [2] was “inactive” throughout.

Turning to `CCC(C)(OC(C)=O)C(=O)O[C@H]1[C@H](OC(C)=O)[C@]2(CO)[C@H](O)[C@H](O)[C@]3(C)C(=CCC4[C@@]5(C)CC[C@H](O[C@@H]6O[C@H](C(=O)O)[C@@H](O)[C@H](O[C@@H]7OC[C@H](O)[C@H](O[C@@H]8OC[C@H](O)[C@H](O)[C@H]8O)[C@H]7O)[C@H]6O[C@@H]6O[C@H](CO)[C@@H](O)[C@H](O)[C@H]6O)C(C)(C)C5CC[C@]43C)[C@@H]2CC1(C)C` (stereo not given in full), the activity change, negative = inhibition was -1.56% [at 19.1 µM] in assay [1] and -4.88% [at 10.7 µM] in assay [2].

As for `Cc1cc(C(=O)Nc2cc(Nc3ccc4c(/C=C/c5ccccn5)n[nH]c4c3)ccc2F)n(C)n1`, the Potency entry in assay [1] and in assay [2] was “inactive” in each case.

Regarding `O=C(O)C1=CO[C@@H](O[C@@H]2O[C@H](CO)[C@@H](O)[C@H](O)[C@H]2O)[C@@H]2C(CO)=CC[C@H]12`, the Potency entry in assay [1] and in assay [2] was “inactive” each time.

Turning to `O=C(Nc1ccc(-c2ccnc(Nc3ccc(N4CCOCC4)cc3)n2)cc1)C1CCCN1` (stereo not given), the Potency result in assay [1] and in assay [2] was “inactive” throughout.

In the case of `C=C1C(=O)O[C@@H]2[C@H]1CC[C@H](C)C(CCC(=O)O)C2(C)O` (stereo not given in full), the Potency result in assay [1] and in assay [2] was “inactive” throughout.

In the case of `CNCCCC1(c2ccccc2)OC(C)(C)c2ccccc21` (stereo not given), the Potency entry in assay [1] and in assay [2] was “inactive” each time.

In the case of `COc1c(C)cc(NC(=O)c2nn(Cc3ccc(F)cc3)c3c2CN(C(=O)c2ccc[nH]2)C[C@]3(C)C(N)=O)cc1C`, the Potency result in assay [1] and in assay [2] was “inactive” in each case.

Consider `N#Cc1ccc(O[C@@H]2c3ccccc3C[C@H]2N2CCC[C@@H](N)C2)c(Cl)c1`, for which the Potency entry in assay [1] and in assay [2] was “inactive” each time.

As for `O=C(Nc1ccc(CN2CCOCC2)cc1)c1ccc(-c2cccc(Cl)c2)o1`, the Potency entry in assay [1] and in assay [2] was “inactive” in each case.

Take `CC(C)(C)c1ccc(NC(=O)N2CCN(c3ncccc3Cl)CC2)cc1`: the Potency result in assay [1] and in assay [2] was “inactive” in each case.

For `CC[N+]1(C/C2=C/CCCCCC2)CCC(NC(=O)C2c3cc(Cl)ccc3Oc3ccc(Cl)cc32)CC1` (stereo not given), the Potency result in assay [1] and in assay [2] was “inactive” in each case.

In the case of `CC(C)NCCCn1c(Sc2cc3c(cc2I)OCO3)nc2c(N)ncnc21`, the Potency entry in assay [1] and in assay [2] was “inactive” throughout.

For the molecule `COc1ccc(CCc2nc3cc(-c4c(C)noc4C)ccc3n2CC(C)N2CCOCC2)cc1Cl` (stereo not given), the Potency result in assay [1] and in assay [2] was “inactive” each time.

Turning to `C=C1[C@H]2CC[C@H](C(=O)O)[C@@]23CC[C@H](C3)C1(C)C`, the Potency result in assay [1] and in assay [2] was “inactive” in each case.

Regarding `CC#CC(=O)Nc1ccc2ncnc(Nc3cccc(Br)c3)c2c1`, the Potency result in assay [1] and in assay [2] was “inactive” in each case.

As for `Fc1ccc(-c2nc(C3CCNCC3)sc2-c2ccnc(NC3CC3)n2)cc1`, the Potency entry in assay [1] and in assay [2] was “inactive” throughout.

As for `Cn1cc(-c2cnn3c(N)c(Br)c([C@@H]4CCCNC4)nc23)cn1`, the Potency result in assay [1] and in assay [2] was “inactive” in each case.

For `C[C@@H]1CC[C@]2(C(=O)O)CC[C@]3(C)C(=CCC4[C@@]5(C)CC[C@H](O)[C@](C)(C(=O)O)C5CC[C@]43C)C2[C@]1(C)O` (stereo not given in full), the Potency entry in assay [1] and in assay [2] was “inactive” in each case.

Consider `CC(=O)O[C@@H]1C2=C(O)C(=O)[C@](C)(OC(C)=O)C(=O)C2=CO[C@@]12O[C@@H](C)CC[C@H]2OC(C)=O`, for which the Potency result in assay [1] and in assay [2] was “inactive” in each case.

With `FC(F)(F)c1ccc(/C=C/c2nc(COc3ccc(CCCCn4ccnn4)cc3)co2)cc1`, the Potency entry in assay [1] and in assay [2] was “inactive” throughout.

For `CC1OC(OC2C(O)COC(O[C@@H]3[C@@H](O)[C@@H](O)[C@H](OC4C(OC(=O)[C@]56CCC(C)(C)CC5C5=CCC7[C@@]8(C)C[C@H](O)[C@H](OC9OC(CO)C(O)C(O)C9O)[C@@](C)(CO)C8[C@H](O)C[C@@]7(C)[C@]5(C)CC6)OCC(O)C4O)O[C@H]3C)C2O)C(O)C(O)C1O` (stereo not given in full), in assay [1], the activity change, negative = inhibition is 8.24% [at 19.1 µM]. For the same molecule, the outcome in assay [2] is “inactive [at 10.7 µM]”.
